Assay results from PubChem BioAssay (EPA / NIEHS).
Results filed as inconclusive are left out. Active and inactive are the calls of the source. The calls were made as follows, unless noted: active = hit-call score of the fitted dose curve at least 0.9, where 1 is the maximum; inactive = score below 0.9.

How the values were obtained:
[1] = target: Paired box protein Pax-6 (Homo sapiens) (UniProt P26367); test: ATG_Pax6_CIS: Attagene CIS-FACTORIAL HepG2 Assay for human Paired Box 6 (PAX6) (AID 2282956); details: HepG2 CIS-FACTORIAL PAX6 reporter transcription, RNA readout; actives raise or lower the signal
Chain of Paired box protein Pax-6 (Homo sapiens) (P26367 whole entry, looked up): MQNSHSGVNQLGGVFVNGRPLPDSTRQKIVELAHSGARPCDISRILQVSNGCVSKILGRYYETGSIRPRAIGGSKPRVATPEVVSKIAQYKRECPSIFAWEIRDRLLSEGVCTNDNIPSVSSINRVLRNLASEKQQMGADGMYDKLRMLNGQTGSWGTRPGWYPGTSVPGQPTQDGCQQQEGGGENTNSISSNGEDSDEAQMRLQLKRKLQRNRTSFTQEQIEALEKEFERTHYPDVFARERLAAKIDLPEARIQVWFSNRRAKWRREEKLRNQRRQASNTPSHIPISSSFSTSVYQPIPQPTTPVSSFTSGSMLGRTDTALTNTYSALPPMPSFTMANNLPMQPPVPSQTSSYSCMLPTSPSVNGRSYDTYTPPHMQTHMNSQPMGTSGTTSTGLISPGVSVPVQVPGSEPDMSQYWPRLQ
How it was run: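 After twenty-four hours of chemical exposure, transfected HepG2 cells are harvested for RNA. Cis-promoter reporter transcripts are amplified, fluorescently labelled and sized by capillary electrophoresis, with gain and loss of signal scored against DMSO.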

[2] = ATG_PXRE_CIS: Attagene CIS-FACTORIAL HepG2 Assay for human Pregnane X Receptor Element (PXRE) (AID 2282957); details: HepG2 Attagene CIS-FACTORIAL PXRE reporter, mRNA; actives raise or lower the signal
How it was run: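 HepG2 cells transiently transfected with cis-regulated multiple reporter transcription units; endogenous factor activity measured as reporter mRNA 24 h after dosing. RT-PCR, fluorescent primer extension, HpaI digestion, capillary electrophoresis; bidirectional fit versus DMSO baseline.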

[3] = ATG_RORE_CIS: Attagene CIS-FACTORIAL HepG2 Assay for human RAR-related Orphan Receptor Element (RORE) (AID 2282959); details: HepG2 Attagene cis-factorial RORE reporter, mRNA; actives raise or lower the signal
How it was run: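 Transient MRTU transfection of human HepG2 liver cells (FuGene 6); 24 h compound exposure; TriZol RNA, oligo(dT) RT, PCR, FAM labeling, HpaI cut, CE fragment analysis. DMSO = negative control/baseline.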

[4] = ATG_Sox_CIS: Attagene CIS-FACTORIAL HepG2 Assay for human SRY-box transcription factor (SOX) (AID 2282960); details: HepG2 Attagene cis-factorial SOX reporter, mRNA; actives raise or lower the signal
How it was run: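 Endogenous factor activity in human liver HepG2 cells carrying transfected cis-regulated reporter units. RNA taken 24 h post-dose, reverse-transcribed, PCR-amplified and sized by capillary electrophoresis. Gain or loss of signal fitted relative to DMSO.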

[5] = target: Transcription factor Sp1 (Homo sapiens) (UniProt P08047); test: ATG_Sp1_CIS: Attagene CIS-FACTORIAL HepG2 Assay for human Specificity Protein 1 (Sp1) (AID 2282961); details: HepG2 Sp1 cis-reporter transcription, actives raise or lower the signal
Chain of Transcription factor Sp1 (Homo sapiens) (P08047 whole entry, looked up): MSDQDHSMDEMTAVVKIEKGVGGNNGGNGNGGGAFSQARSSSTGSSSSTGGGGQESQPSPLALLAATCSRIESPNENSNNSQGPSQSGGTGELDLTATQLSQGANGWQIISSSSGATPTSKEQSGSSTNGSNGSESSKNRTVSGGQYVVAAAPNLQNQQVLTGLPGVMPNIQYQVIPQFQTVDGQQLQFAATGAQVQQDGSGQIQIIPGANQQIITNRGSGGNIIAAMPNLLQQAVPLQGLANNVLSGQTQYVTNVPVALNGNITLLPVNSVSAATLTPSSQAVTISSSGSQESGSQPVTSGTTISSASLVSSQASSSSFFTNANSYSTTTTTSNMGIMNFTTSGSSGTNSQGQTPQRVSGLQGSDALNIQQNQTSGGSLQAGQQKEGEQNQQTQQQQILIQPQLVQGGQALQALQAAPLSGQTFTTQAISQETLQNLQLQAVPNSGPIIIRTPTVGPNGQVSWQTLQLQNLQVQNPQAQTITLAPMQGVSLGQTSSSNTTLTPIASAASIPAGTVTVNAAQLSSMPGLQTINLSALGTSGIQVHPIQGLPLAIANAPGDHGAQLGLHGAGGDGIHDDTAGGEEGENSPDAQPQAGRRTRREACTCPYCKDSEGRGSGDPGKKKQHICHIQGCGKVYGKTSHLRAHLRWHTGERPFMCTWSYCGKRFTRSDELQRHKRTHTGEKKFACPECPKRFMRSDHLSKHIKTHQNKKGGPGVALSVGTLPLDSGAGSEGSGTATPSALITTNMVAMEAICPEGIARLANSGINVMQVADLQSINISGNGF
How it was run: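 Transient MRTU-transfected HepG2, 24 h compound exposure. Total RNA → oligo(dT) RT → PCR of reporter → 6-FAM primer extension → HpaI digest → CE. Endpoint fitted both directions vs DMSO.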

[6] = ATG_SREBP_CIS: Attagene CIS-FACTORIAL HepG2 Assay for human Sterol Regulatory Element Binding (SREBP) (AID 2282962); details: HepG2 Attagene cis-factorial SREBP reporter, mRNA; actives raise or lower the signal
How it was run: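 Twenty-four hours after chemical dosing of transfected HepG2 cultures, reporter RNA was converted to cDNA, amplified, end-labelled with 6-FAM and resolved by capillary electrophoresis. Responses were fitted relative to DMSO.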

[7] = target: Signal transducer and activator of transcription 3 (Homo sapiens) (UniProt P40763); test: ATG_STAT3_CIS: Attagene CIS-FACTORIAL HepG2 Assay for human Signal Transducer and Activator of Transcription 3 (STAT3) (AID 2282963); details: HepG2, Attagene cis-factorial STAT3 reporter transcription; actives raise or lower the signal
Chain of Signal transducer and activator of transcription 3 (Homo sapiens) (P40763 whole entry, looked up): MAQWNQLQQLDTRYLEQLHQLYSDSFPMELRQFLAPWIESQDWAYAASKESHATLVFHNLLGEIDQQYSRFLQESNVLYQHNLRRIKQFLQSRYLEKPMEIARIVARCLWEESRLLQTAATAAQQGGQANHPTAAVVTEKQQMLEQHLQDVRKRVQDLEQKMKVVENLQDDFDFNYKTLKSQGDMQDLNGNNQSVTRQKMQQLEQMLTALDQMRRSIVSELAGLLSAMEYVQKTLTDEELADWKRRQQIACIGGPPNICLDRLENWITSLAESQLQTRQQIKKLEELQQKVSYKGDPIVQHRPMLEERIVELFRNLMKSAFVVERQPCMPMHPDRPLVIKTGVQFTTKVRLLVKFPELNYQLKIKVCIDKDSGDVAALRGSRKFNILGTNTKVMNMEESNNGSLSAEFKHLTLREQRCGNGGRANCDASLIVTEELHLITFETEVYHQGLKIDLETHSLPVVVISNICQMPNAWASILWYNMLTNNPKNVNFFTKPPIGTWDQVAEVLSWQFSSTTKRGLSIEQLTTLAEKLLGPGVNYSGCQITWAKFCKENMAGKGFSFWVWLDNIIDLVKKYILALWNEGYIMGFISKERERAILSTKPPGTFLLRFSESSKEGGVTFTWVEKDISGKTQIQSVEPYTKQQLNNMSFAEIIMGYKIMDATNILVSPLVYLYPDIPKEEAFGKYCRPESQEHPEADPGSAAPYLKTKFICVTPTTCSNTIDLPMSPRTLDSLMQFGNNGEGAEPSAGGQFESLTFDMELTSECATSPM
How it was run: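 HepG2 cells transiently transfected with multiple cis-element-driven reporter units report endogenous transcription factor activity. After 24 h compound exposure, reporter mRNA is measured by RT-PCR, 6-FAM labelling, HpaI digestion and capillary electrophoresis. Fitted bidirectionally versus DMSO.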

[8] = ATG_TA_CIS: Attagene CIS-FACTORIAL HepG2 Assay for human TA Basal Promoter (AID 2282964); details: HepG2 Attagene CIS-factorial TA basal promoter reporter; actives raise or lower the signal
How it was run: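 Multiplexed mRNA reporter assay, HepG2, 24 h. Reporter cDNA amplified, 6-FAM primer-extended, HpaI-cut, CE-sized; DMSO = negative control and baseline.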

[9] = ATG_TCF_b_cat_CIS: Attagene CIS-FACTORIAL HepG2 Assay for human T-Cell-Factor with beta-catenin (TCF/b-cat) (AID 2282965); details: HepG2 TCF/beta-catenin cis-reporter transcription, actives raise or lower the signal
How it was run: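 Cells of the HepG2 line carry transiently transfected reporter units whose promoters respond to endogenous factors. Twenty-four hours post-dosing, reporter mRNA induction is measured by fluorescent RT-PCR and capillary electrophoresis, with DMSO as baseline.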

[10] = ATG_TAL_CIS: Attagene CIS-FACTORIAL HepG2 Assay for human TAL Basal Promoter (AID 2282966); details: HepG2 Attagene cis-factorial TAL promoter reporter; actives raise or lower the signal;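 also: background control endpoint measuring basal TAL promoter reporter mRNA not a specific factor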
How it was run: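 HepG2 cells were transiently transfected with promoter-driven multiplexed reporter units and dosed for 24 h. Reporter mRNA was measured by RT-PCR with capillary electrophoresis fluorescence; bidirectional fits used DMSO as baseline, serving as a background control.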

[11] = ATG_TGFb_CIS: Attagene CIS-FACTORIAL HepG2 Assay for human Transforming Growth Factor (TGF) (AID 2282967); details: HepG2 Attagene CIS TGFb reporter, mRNA transcription; actives raise or lower the signal
How it was run: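 Transcript-level reporter readout: HepG2 transfectants, 24 h exposure, RNA to cDNA, reporter-specific PCR, fluorescent primer extension, capillary sizing against ROX standards. Gain- or loss-of-signal relative to DMSO.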

[12] = ATG_VDRE_CIS: Attagene CIS-FACTORIAL HepG2 Assay for human Vitamin D Receptor Element (VDRE) (AID 2282968); details: HepG2 VDRE cis-reporter transcription, actives raise or lower the signal
How it was run: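 Transiently transfected HepG2 cells carrying cis-regulated reporter transcription units were exposed for 24 h. Reporter mRNA was measured by RT-PCR with fluorescent labelling and capillary electrophoresis, and fitted in both directions against DMSO.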

[13] = target: Estrogen receptor (Homo sapiens) (UniProt P03372); test: ATG_ERa_TRANS: Attagene TRANS-FACTORIAL HepG2 Assay for human Estrogen Receptor alpha (ERa) (AID 2282970; active = hit-call score of the fitted dose curve at least 0.9, where 1 is the maximum); details: HepG2 Attagene TRANS ERa GAL4 reporter, mRNA
Chain of Estrogen receptor (Homo sapiens) (P03372 whole entry, looked up, the tested form may be a part): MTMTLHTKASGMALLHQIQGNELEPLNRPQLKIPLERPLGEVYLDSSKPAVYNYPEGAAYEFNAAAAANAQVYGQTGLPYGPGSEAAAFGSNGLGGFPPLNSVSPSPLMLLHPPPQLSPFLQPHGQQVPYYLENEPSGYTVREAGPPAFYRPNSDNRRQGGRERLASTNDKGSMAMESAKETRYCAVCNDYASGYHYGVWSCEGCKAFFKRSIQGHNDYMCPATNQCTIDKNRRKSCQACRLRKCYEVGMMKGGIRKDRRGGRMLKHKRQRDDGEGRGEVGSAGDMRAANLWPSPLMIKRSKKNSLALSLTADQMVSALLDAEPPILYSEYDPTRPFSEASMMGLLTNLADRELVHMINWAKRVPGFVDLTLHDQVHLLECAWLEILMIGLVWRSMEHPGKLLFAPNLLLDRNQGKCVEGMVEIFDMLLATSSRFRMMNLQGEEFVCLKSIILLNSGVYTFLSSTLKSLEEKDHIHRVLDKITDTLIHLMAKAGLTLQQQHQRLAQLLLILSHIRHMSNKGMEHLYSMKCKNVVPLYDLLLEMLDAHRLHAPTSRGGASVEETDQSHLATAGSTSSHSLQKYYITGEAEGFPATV
How it was run: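 HepG2 cells transiently transfected with multiplexed GAL4-UAS reporter units; ERa activity read via exogenous chimeric NR-Gal4 protein. After 24 hour compound exposure, reporter mRNA measured by RT-PCR with 6-FAM labelling and capillary electrophoresis; gain-of-signal fitted relative to DMSO.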

[14] = target: X-box-binding protein 1 (Homo sapiens) (UniProt P17861); test: ATG_Xbp1_CIS: Attagene CIS-FACTORIAL HepG2 Assay for human X-box Binding Protein 1 (XBP1) (AID 2282972); details: HepG2 XBP1 cis-element reporter, Attagene multiplex; actives raise or lower the signal
Chain of X-box-binding protein 1 (Homo sapiens) (P17861 whole entry, looked up): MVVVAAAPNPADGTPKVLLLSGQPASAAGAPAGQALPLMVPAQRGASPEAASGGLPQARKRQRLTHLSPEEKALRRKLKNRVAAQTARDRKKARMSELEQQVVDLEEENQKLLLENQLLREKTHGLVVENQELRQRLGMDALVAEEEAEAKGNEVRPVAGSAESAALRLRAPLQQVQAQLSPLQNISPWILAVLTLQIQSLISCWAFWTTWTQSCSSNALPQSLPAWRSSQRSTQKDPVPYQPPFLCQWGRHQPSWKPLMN
How it was run: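 After a 24-hour chemical exposure of HepG2 cells carrying cis-regulated reporters, reporter mRNA levels are assessed. Quantification uses RT-PCR, 6-FAM labelling and capillary electrophoresis. Gain- or loss-of-signal is fitted against DMSO.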

[15] = ATG_M_19_TRANS: Attagene TRANS-FACTORIAL HepG2 Assay for M19 Transcription Factor (Internal Marker) (AID 2282974; active = hit-call score of the fitted dose curve at least 0.9, where 1 is the maximum); details: HepG2 Attagene TRANS-FACTORIAL M19 internal marker reporter
How it was run: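 Fluorescence of 6-FAM-labelled reporter cDNA fragments, separated by capillary electrophoresis, served as the readout. These derived from HepG2 cells carrying transfected GAL4-UAS reporter units after 24 h dosing, with DMSO as negative control.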

[16] = ATG_GAL4_TRANS: Attagene TRANS-FACTORIAL HepG2 Assay for GAL4 (Internal Marker) (AID 2282976; active = hit-call score of the fitted dose curve at least 0.9, where 1 is the maximum); details: HepG2 Attagene TRANS GAL4 internal marker reporter
How it was run: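 HepG2 cells transiently transfected with multiplexed GAL4-UAS reporter constructs were dosed for 24 h. Reporter mRNA was measured by RT-PCR, 6-FAM primer extension, HpaI digestion and capillary electrophoresis, and gain of signal was fitted relative to DMSO.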

[17] = target: Estrogen-related receptor gamma (Homo sapiens) (UniProt P62508); test: ATG_ERRg_TRANS: Attagene TRANS-FACTORIAL HepG2 Assay for human Estrogen-Related Receptor gamma (ERRg) (AID 2282977; active = hit-call score of the fitted dose curve at least 0.9, where 1 is the maximum;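 also: hits increase reporter signal over DMSO so potencies reflect activators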); details: HepG2 Attagene TRANS reporter, ERRg transactivation
Chain of Estrogen-related receptor gamma (Homo sapiens) (P62508 whole entry, looked up, the tested form may be a part): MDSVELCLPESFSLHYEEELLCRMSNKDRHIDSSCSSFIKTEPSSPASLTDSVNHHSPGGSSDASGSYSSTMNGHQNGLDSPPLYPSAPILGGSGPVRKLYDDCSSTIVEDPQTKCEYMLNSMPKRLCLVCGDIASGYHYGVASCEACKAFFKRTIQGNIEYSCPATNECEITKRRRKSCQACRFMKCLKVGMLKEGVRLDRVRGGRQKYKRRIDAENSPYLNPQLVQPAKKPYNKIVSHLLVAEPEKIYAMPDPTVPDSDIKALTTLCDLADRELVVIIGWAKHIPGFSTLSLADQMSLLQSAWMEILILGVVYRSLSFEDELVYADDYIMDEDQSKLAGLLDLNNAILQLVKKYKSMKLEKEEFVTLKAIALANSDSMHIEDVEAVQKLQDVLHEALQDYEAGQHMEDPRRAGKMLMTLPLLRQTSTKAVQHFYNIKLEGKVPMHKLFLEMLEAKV
How it was run: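 HepG2 cells transiently transfected with multiplexed GAL4-UAS reporter units driven by chimeric NR-Gal4 proteins; 24 h exposure. Reporter mRNA quantified by RT-PCR, fluorescent labelling, HpaI digestion and capillary electrophoresis; gain of signal vs DMSO.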

[18] = target: Glucocorticoid receptor (Homo sapiens) (UniProt P04150); test: ATG_GR_TRANS: Attagene TRANS-FACTORIAL HepG2 Assay for human Glucocorticoid Receptor (GR) (AID 2282978; active = hit-call score of the fitted dose curve at least 0.9, where 1 is the maximum;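 also: activators score as hits since higher reporter transcript over DMSO is fitted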); details: HepG2 Attagene TRANS GR reporter, mRNA transcription
Chain of Glucocorticoid receptor (Homo sapiens) (P04150 whole entry, looked up, the tested form may be a part): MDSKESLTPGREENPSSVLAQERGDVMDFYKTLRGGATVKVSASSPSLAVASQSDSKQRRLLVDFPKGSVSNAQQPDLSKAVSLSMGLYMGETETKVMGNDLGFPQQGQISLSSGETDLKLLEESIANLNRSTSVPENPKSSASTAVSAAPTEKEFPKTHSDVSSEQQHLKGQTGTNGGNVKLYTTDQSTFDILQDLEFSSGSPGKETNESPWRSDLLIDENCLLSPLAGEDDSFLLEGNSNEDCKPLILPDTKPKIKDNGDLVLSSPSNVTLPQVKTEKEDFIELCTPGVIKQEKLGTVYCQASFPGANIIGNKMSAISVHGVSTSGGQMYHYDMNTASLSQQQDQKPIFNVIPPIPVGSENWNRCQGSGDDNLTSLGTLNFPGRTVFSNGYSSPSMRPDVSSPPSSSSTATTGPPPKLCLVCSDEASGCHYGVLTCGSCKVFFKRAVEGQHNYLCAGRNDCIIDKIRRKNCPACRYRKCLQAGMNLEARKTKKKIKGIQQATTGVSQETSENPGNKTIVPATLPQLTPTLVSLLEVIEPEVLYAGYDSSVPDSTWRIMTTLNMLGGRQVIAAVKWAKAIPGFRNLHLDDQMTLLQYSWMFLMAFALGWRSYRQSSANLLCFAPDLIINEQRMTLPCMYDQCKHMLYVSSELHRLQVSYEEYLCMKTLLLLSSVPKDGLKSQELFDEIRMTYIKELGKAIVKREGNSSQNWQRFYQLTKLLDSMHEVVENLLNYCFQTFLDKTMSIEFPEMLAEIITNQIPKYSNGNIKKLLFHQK
How it was run: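 Fluorescent capillary-electrophoresis quantitation of reporter mRNA is the readout, taken 24 h after dosing human HepG2 cells carrying transiently transfected GAL4-UAS reporter units activated by chimeric NR-GAL4 fusions; activity scored as induction over DMSO.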

[19] = target: Steroid hormone receptor ERR1 (Homo sapiens) (UniProt P11474); test: ATG_ERRa_TRANS: Attagene TRANS-FACTORIAL HepG2 Assay for human Estrogen-Related Receptor alpha (ERRa) (AID 2282971; active = hit-call score of the fitted dose curve at least 0.9, where 1 is the maximum); details: HepG2 Attagene TRANS reporter, ERRa transactivation
Chain of Steroid hormone receptor ERR1 (Homo sapiens) (P11474 whole entry, looked up, the tested form may be a part): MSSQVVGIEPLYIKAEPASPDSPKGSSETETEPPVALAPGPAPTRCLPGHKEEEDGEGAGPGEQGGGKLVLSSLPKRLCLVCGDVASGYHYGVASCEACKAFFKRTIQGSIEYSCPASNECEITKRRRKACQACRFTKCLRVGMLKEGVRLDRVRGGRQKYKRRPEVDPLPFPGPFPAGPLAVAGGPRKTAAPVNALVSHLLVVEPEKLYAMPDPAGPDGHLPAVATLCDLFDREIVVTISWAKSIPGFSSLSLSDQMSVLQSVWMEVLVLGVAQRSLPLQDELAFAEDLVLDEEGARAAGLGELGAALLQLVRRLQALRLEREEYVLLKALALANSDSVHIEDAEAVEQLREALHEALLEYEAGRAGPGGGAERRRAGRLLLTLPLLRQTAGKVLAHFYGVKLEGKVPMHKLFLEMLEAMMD
How it was run: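 HepG2 cells transiently transfected with multiplexed GAL4-UAS reporter units reading chimeric ERRa-Gal4 activity; 24 h compound exposure. Reporter mRNA measured by RT-PCR, 6-FAM labelling, HpaI digest and capillary electrophoresis; gain of signal fitted versus DMSO baseline.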

Measured: AC50

c1cc(-c2ccncc2)ccn1
not listed: [17] | [18] | [19]
inactive: all other assays above

Cc1nc(C)nc(N2C[C@@H](C)N(c3ccnc([C@@H](C)O)n3)[C@@H](C)C2)n1
not listed: [13] | [15] | [19]
inactive: all other assays above

CC(=O)OCCOCCOCCOC(C)=O
not listed: [17] | [18] | [19]
inactive: all other assays above

CC1(C)CC(N=C=O)CC(C)(CN=C=O)C1 (stereo not given)
active: [2] 55.6 µM
not listed: [13] | [15] | [16] | [17] | [18] | [19]
inactive: all other assays above

CCCc1cc(=O)[nH]c(=S)[nH]1
active: [2] 65.4 µM | [13] 8.12 µM
not listed: [12] | [17] | [18] | [19]
inactive: all other assays above

CCCCCCCC=O
active: [7] 37.7 µM
not listed: [15] | [16] | [17] | [18] | [19]
inactive: all other assays above

COc1cc(/C=C/C(=O)CC(=O)/C=C/c2ccc(O)c(OC)c2)ccc1O
active: [1] 46.6 µM | [2] 60.4 µM | [4] 43.1 µM | [5] 44.5 µM | [9] 27.4 µM | [12] 33.4 µM | [14] 33.4 µM
not listed: [6] | [16] | [18]
inactive: all other assays above

CC(=O)C(C)=CC1C(C)=CCCC1(C)C (stereo not given)
active: [2] 22.9 µM | [13] 29.8 µM
not listed: [12] | [15] | [17] | [18] | [19]
inactive: all other assays above

COc1ccc(S(=O)(=O)N2C(=O)[C@@](c3ccccc3OC)(N3C[C@H](O)C[C@H]3C(=O)N(C)C)c3cc(Cl)ccc32)c(OC)c1
inactive: [5] | [6] | [7] | [15]
active: [1] 64.1 µM | [2] 0.0584 µM | [3] 28.5 µM | [4] 122 µM | [8] 46.6 µM | [9] 42.1 µM | [10] 177 µM | [11] 145 µM | [12] 19.8 µM | [14] 69.5 µM

COc1cc(C=O)ccc1O
not listed: [17] | [18] | [19]
inactive: all other assays above

COc1ccc2c(c1)c(CC(=O)O)c(C)n2C(=O)c1ccc(Cl)cc1
not listed: [13] | [16] | [17] | [18] | [19]
inactive: all other assays above

Cc1cc(NC(=O)C(=O)O)cc(C)c1Oc1ccc(O)c2c1CCC2
not listed: [15] | [19]
inactive: all other assays above

NCCO
not listed: [12] | [17] | [18] | [19]
inactive: all other assays above

CCCCCCCCCCO
active: [9] 166 µM | [14] 160 µM
not listed: [15] | [16] | [17] | [18] | [19]
inactive: all other assays above

C1CCC(SSC2CCCCC2)CC1
active: [5] 158 µM | [6] 100 µM | [13] 27.4 µM
not listed: [15] | [16] | [17] | [18] | [19]
inactive: all other assays above

C=CCOC(=O)c1ccccc1C(=O)OCC=C
active: [2] 26.7 µM | [13] 76.7 µM
not listed: [12] | [17] | [18] | [19]
inactive: all other assays above

CCCCCCCCCCC
not listed: [12] | [13] | [17]
inactive: all other assays above
